Results reported in PubChem BioAssay (NCATS).
Results filed as inconclusive are left out. The source made the active and inactive calls. The call rests on the fitted dose curve; in most records, active means well fitted curve in the direction sought with a large enough effect; inconclusive means small, poorly fitted or top-dose-only effect, or another doubt; inactive means no such curve, though single readings can be large; an effect the other way counts as inactive or inconclusive.

How the values were obtained:
[1] = biological target: Arylsulfatase A (Homo sapiens) (UniProt P15289); assay: qHTS screen for enhancers of Arylsulfatase A (ASA1): LOPAC Validation Assay (AID 720538); settings: ASA enzyme activity, LOPAC qHTS enhancer assay; series mostly up to 57.5 µM
Outline: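 First, ASA-I179S fibroblasts from an MLD patient adhered for 6 hrs. Next, compounds were added for 48h. Then pNCS substrate (0.5mM final) with lysis buffer reacted 14h at room temperature before NaOH stop and fluorescence measurement.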

[2] = qHTS for compounds that reverse cellular toxicity of Amyloid beta (A-beta) peptide in yeast: LOPAC Validation Assay (AID 720559); settings: yeast expressing A-beta; series mostly up to 46.1 µM
Outline: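 Activity is expressed relative to DMSO and an equimolar ferric chloride/clioquinol mix. Compounds were pinned into medium with A-beta-expressing yeast, grown 48 hr at 30 C, then read by absorbance at 600 nm.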

[3] = qHTS for Activators of Parkin Expression: LOPAC Validation Assay (NLuc Reporter) (AID 720572); settings: Parkin promoter NanoLuc reporter cells, luminescence, percent of positive control, DMSO as zero; series mostly up to 46.1 µM
Outline: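 Compound effects on Parkin promoter activity were measured as NanoLuc luminescence after 24 h at 37 C. The neuronal reporter line also carried FLuc, which was read first. LOPAC compounds were tested at 7 concentrations, with normalization to DMSO (0%) and positive control (100%).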

Measured: outcome

Arylsulfatase A (Homo sapiens), sequence (P15289 whole entry, looked up): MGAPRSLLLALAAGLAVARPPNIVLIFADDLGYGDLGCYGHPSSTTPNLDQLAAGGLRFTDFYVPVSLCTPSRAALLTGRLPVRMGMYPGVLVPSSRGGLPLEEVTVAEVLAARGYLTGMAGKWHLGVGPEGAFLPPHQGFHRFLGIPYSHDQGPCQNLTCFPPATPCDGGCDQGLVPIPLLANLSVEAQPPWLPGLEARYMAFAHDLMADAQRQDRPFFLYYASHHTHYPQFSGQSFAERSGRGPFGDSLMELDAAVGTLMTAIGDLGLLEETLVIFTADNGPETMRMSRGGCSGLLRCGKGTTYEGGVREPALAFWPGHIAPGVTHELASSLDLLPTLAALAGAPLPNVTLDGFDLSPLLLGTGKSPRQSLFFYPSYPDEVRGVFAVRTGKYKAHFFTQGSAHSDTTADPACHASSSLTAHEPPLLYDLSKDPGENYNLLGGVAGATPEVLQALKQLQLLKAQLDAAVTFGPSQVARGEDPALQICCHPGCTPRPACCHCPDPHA

CN1Cc2c(N)cccc2C(c2ccccc2)C1 (stereo not drawn)
inactive: all assays above
